Assay [1] can be described thus: ATG_AP_2_CIS: Attagene CIS-FACTORIAL HepG2 Assay for human Activator Protein 2 (AP-2) (AID 2282932). The following applies: HepG2 AP-2 cis-reporter, Attagene transcription factor profiling; actives raise or lower the signal. In a few lines: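 Transiently transfected HepG2 cells are exposed to chemical for 24 h. Reporter transcripts are then measured as fluorescence following RT-PCR and capillary separation, and gain- or loss-of-signal is fitted relative to DMSO.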

Assay [2] addresses Transcription factor E2F1 (Homo sapiens) (UniProt Q01094). In words: ATG_E2F_CIS: Attagene CIS-FACTORIAL HepG2 Assay for human E2F Transcription Factor 1 (AID 2282935). Particulars: HepG2 Attagene cis-reporter, E2F reporter RNA transcripts; actives raise or lower the signal. Put shortly: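 Fluorescent RT-PCR products, digested with HpaI for 2 h at 37 C, are separated by capillary electrophoresis. Source RNA comes from transfected HepG2 cultures treated for 24 h.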

Assay [3] can be described thus: ATG_EGR_CIS: Attagene CIS-FACTORIAL HepG2 Assay for human Early Growth Response 1 (EGR1) (AID 2282938). The following applies: HepG2 Attagene CIS-FACTORIAL EGR reporter mRNA; actives raise or lower the signal. In a few lines:
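Fluorescent capillary-electrophoresis signal of reporter cDNA fragments serves as read-out. HepG2 cells bear transiently transfected cis-promoter reporter units and are exposed 24 h; gain- or loss-of-signal is fitted against DMSO.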

Assay [4] is described as follows: ATG_Ets_CIS: Attagene CIS-FACTORIAL HepG2 Assay for human Erythroblast Transformation Specific (ETS) (AID 2282941). The following applies: HepG2 ETS cis-reporter transcription, actives raise or lower the signal. In a few lines: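 Multiplexed reporter transcript profiling: HepG2, 24 h treatment, total RNA to cDNA, PCR, 6-FAM labelling, HpaI cut, capillary electrophoresis. Gain- or loss-of-signal fitted against DMSO.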

Assay [5] has as its target Hepatocyte nuclear factor 3-beta (Homo sapiens) (UniProt Q9Y261). In words: ATG_FoxA2_CIS: Attagene CIS-FACTORIAL HepG2 Assay for human Forkhead box A2 (FOXA2) (AID 2282942). The following applies: HepG2 cis-reporter transcription factor activity, 24 h; actives raise or lower the signal. In a few lines: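 Fluorescence signal of reporter cDNA fragments, separated by capillary electrophoresis, reflects endogenous transcription factor activity in transfected HepG2 after 24 h. Both increases and decreases fitted against DMSO.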

A short description of assay [6]: ATG_FoxO_CIS: Attagene CIS-FACTORIAL HepG2 Assay for human Forkhead box O (FoxO) (AID 2282943). The following applies: HepG2 Attagene cis-reporter, FoxO element, mRNA; actives raise or lower the signal. In a few lines: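 Endogenous transcription factor activity read from multiplexed cis-promoter reporter transcripts in transiently transfected HepG2, 24 h after dosing. Reporter RNA measured via RT-PCR plus capillary electrophoresis of FAM-labeled products; gain or loss relative to DMSO.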

Assay [7] has as its target Hypoxia-inducible factor 1-alpha (Homo sapiens) (UniProt Q16665). In words: ATG_HIF1a_CIS: Attagene CIS-FACTORIAL HepG2 Assay for human Hypoxia Inducible Factor 1 (HIF1A) (AID 2282951). The following applies: HepG2 Attagene cis-factorial HIF1a reporter transcription; actives raise or lower the signal. In a few lines: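 Endogenous-TF cis reporter readout, human HepG2 cells, 24 h incubation; mRNA detected via RT-PCR and capillary electrophoresis fluorescence; DMSO-normalised bidirectional fitting.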

A short description of assay [8]: ATG_RORE_CIS: Attagene CIS-FACTORIAL HepG2 Assay for human RAR-related Orphan Receptor Element (RORE) (AID 2282959). Particulars: HepG2 Attagene cis-factorial RORE reporter, mRNA; actives raise or lower the signal. In a few lines:
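Measured here: transcript induction of a cis-regulated reporter in HepG2 cells transiently transfected via FuGene 6. After 24 h, RNA was processed by RT-PCR and fluorescent capillary electrophoresis; DMSO defined baseline activity.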

The nature of assay [9]: ATG_TGFb_CIS: Attagene CIS-FACTORIAL HepG2 Assay for human Transforming Growth Factor (TGF) (AID 2282967). Particulars: HepG2 Attagene CIS TGFb reporter, mRNA transcription; actives raise or lower the signal. Put shortly: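 Readout: fluorescently labeled reporter cDNA fragments resolved by capillary electrophoresis after RT-PCR. Transfected HepG2 cells dosed for 24 h; endogenous TF activity at TGFB1-linked cis element; gain or loss fitted relative to DMSO.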

Assay [10] in a line: ATG_VDRE_CIS: Attagene CIS-FACTORIAL HepG2 Assay for human Vitamin D Receptor Element (VDRE) (AID 2282968). The following applies: HepG2 VDRE cis-reporter transcription, actives raise or lower the signal. In a few lines:
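Measures endogenous factor activity through cis-element-driven reporter transcripts in transiently transfected HepG2. Cells are treated 24 h; reporter mRNA is quantified by RT-PCR and capillary electrophoresis; fitting is bidirectional.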

The target of assay [11] is Transcriptional activator Myb (Homo sapiens) (UniProt P10242). In words: ATG_Myb_CIS: Attagene CIS-FACTORIAL HepG2 Assay for human Myeloblastosis (Myb) Proto-Oncogene Transcription Factor (AID 2282986). The following applies: HepG2 Attagene CIS-FACTORIAL Myb reporter transcription; actives raise or lower the signal. In a few lines: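 Multiplexed cis-reporter system in HepG2: transient transfection, 24 h treatment, mRNA readout by RT-PCR and capillary electrophoresis. Both increases and decreases are scored versus DMSO negative control.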

The target of assay [12] is Nuclear respiratory factor 1 (Homo sapiens) (UniProt Q16656). In words: ATG_NRF1_CIS: Attagene CIS-FACTORIAL HepG2 Assay for human Nuclear Respiratory Factor 1 (NRF1) Orphan Gene (AID 2282987). Particulars: HepG2 NRF1 cis-element reporter, Attagene multiplex; actives raise or lower the signal. In a few lines: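 Endogenous factor activity was captured via cis-element-driven reporter transcripts in HepG2 cells. Following 24 h chemical treatment, transcripts were quantified by RT-PCR and capillary electrophoresis.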

The nature of assay [13]: ATG_NFI_CIS: Attagene CIS-FACTORIAL HepG2 Assay for human Nuclear Factor I (NFI) (AID 2282989). The following applies: HepG2 cis-regulatory reporter, NFI response element transcription; actives raise or lower the signal. Put shortly: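 Read-out: reporter mRNA via RT-PCR plus capillary electrophoresis with fluorescence detection. Transiently transfected HepG2 (endogenous TF activity on cis promoters), 24 h compound exposure; gain or loss of signal fitted against DMSO.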

Assay [14] addresses Myc proto-oncogene protein (Homo sapiens) (UniProt P01106). In words: ATG_Myc_CIS: Attagene CIS-FACTORIAL HepG2 Assay for human Myelocytomatosis (Myc) Proto-Oncogene Transcription Factor (AID 2282990). Particulars: HepG2, Attagene cis-reporter transcription factor activity; actives raise or lower the signal. In a few lines:
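After 24 h chemical treatment of HepG2 cells carrying multiplexed cis-regulated reporter constructs, reporter transcripts quantified by RT-PCR and capillary electrophoresis of fluorescent fragments. Gain or loss fitted against DMSO baseline.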

Assay [15] deals with Nuclear receptor subfamily 1 group I member 2 (Homo sapiens) (UniProt O75469). In words: ATG_PXR_TRANS: Attagene TRANS-FACTORIAL HepG2 Assay for human Pregnane X Receptor (PXR) (AID 2283008; active = hit-call score of the fitted dose curve at least 0.9, where 1 is the maximum). In a few lines: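 Transient HepG2 transfectants carrying multiplexed reporter transcription units; PXR activity read through a Gal4 chimera. 24 h exposure. RT-PCR/CE fluorescence; upward curve fit referenced to DMSO.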

A short description of assay [16]: ATG_XTT_Cytotoxicity: Cytotoxicity Assessment in the Attagene TRANS-FACTORIAL HepG2 Assay (AID 2283584; active = hit-call score of the fitted dose curve at least 0.9, where 1 is the maximum). In a few lines:
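HepG2 cells transiently transfected with GAL4-UAS multiple reporter units, dosed 24 h; cytotoxicity read by XTT as loss of signal versus DMSO baseline.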

Assay [17] can be described thus: ATG_M_61_CIS: Attagene CIS-FACTORIAL HepG2 Assay for M61 Transcription Factor (Internal Marker) (AID 2282937). Particulars: HepG2 Attagene CIS-FACTORIAL M61 internal marker reporter; actives raise or lower the signal. Put shortly:
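Using transiently transfected HepG2 liver cells, reporter transcript levels were assessed 24 h post-dosing by RT-PCR and capillary electrophoresis. Changes in either direction were fitted relative to DMSO controls.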

Assay [18] concerns the target X-box-binding protein 1 (Homo sapiens) (UniProt P17861). In words: ATG_Xbp1_CIS: Attagene CIS-FACTORIAL HepG2 Assay for human X-box Binding Protein 1 (XBP1) (AID 2282972). Particulars: HepG2 XBP1 cis-element reporter, Attagene multiplex; actives raise or lower the signal. Put shortly: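 Human hepatoma HepG2, cis-element reporter system, 24 h treatment; mRNA quantified by RT-PCR/CE fluorescence; fit relative to DMSO.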

Assay [19] addresses Cellular tumor antigen p53 (Homo sapiens) (UniProt P04637). In words: ATG_p53_CIS: Attagene CIS-FACTORIAL HepG2 Assay for human p53 Transcription Factor (AID 2282994). The following applies: HepG2 p53 cis-element reporter, Attagene mRNA; actives raise or lower the signal. Put shortly:
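Transiently transfected HepG2 (multiple cis reporter transcription units); exposure 24 h; reporter RNA via RT-PCR, 6-FAM extension, 2 h HpaI digest at 37 C, CE detection; DMSO baseline.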

For assay [20] the target is unchanged. In words: TOX21_p53_BLA_p2_ratio: Tox21 HCT-116 p53 Agonism Beta-lactamase Assay, Ratio, Phase 2 (AID 2283592; active = hit-call score of the fitted dose curve at least 0.9, where 1 is the maximum). Put shortly: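 First, HCT116 reporter cells settle for 5 h at 37C. Next, DMSO compound solutions are pinned in (217-fold dilution) and left 16 h. Finally, CCF4-AM substrate is loaded 2 h at room temperature and the 460/530 nm ratio read.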

SMILES strings stand for the structures. Results filed as inconclusive are left out. Active and inactive are the calls of the source. Rule for the calls, unless noted: active = hit-call score of the fitted dose curve at least 0.9, where 1 is the maximum; inactive = score below 0.9.

Sequence of Cellular tumor antigen p53 (Homo sapiens) (P04637 whole entry, looked up): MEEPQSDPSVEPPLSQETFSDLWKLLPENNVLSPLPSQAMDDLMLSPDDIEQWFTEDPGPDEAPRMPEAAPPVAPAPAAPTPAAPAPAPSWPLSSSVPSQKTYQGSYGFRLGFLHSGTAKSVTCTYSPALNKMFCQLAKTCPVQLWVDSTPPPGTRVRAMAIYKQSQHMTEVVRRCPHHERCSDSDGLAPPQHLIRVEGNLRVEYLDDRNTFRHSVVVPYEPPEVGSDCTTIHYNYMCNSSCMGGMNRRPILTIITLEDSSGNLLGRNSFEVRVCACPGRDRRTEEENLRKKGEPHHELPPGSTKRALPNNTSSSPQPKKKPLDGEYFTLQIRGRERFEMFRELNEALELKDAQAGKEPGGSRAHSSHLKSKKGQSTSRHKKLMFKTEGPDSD
Sequence of Hepatocyte nuclear factor 3-beta (Homo sapiens) (Q9Y261 whole entry, looked up, the tested form may be a part): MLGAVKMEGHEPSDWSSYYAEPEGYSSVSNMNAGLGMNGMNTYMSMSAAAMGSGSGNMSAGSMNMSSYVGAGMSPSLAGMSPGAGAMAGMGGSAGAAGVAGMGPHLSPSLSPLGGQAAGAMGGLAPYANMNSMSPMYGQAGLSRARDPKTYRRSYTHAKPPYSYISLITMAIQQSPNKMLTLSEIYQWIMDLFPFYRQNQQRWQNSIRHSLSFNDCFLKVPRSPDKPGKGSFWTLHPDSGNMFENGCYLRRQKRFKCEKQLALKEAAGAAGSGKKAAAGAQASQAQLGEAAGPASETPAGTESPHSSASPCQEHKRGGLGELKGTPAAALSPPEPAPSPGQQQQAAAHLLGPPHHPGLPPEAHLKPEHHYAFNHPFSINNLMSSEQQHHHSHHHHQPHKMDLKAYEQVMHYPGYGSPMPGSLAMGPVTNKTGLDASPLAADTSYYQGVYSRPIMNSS
Sequence of Nuclear respiratory factor 1 (Homo sapiens) (Q16656 whole entry, looked up): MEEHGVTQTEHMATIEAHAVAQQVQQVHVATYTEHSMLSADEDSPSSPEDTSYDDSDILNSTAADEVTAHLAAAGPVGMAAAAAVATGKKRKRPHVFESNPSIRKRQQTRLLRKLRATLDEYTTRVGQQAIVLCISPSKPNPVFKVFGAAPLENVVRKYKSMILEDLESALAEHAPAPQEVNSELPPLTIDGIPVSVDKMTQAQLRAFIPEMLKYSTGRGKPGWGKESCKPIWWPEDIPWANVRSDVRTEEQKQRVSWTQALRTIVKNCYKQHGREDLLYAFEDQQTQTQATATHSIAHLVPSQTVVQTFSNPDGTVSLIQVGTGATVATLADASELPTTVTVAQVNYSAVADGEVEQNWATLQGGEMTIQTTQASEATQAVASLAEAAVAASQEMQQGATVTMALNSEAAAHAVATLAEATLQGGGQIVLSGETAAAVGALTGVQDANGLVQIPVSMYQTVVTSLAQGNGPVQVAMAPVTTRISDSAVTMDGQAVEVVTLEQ
Sequence of Nuclear receptor subfamily 1 group I member 2 (Homo sapiens) (O75469 whole entry, looked up, the tested form may be a part): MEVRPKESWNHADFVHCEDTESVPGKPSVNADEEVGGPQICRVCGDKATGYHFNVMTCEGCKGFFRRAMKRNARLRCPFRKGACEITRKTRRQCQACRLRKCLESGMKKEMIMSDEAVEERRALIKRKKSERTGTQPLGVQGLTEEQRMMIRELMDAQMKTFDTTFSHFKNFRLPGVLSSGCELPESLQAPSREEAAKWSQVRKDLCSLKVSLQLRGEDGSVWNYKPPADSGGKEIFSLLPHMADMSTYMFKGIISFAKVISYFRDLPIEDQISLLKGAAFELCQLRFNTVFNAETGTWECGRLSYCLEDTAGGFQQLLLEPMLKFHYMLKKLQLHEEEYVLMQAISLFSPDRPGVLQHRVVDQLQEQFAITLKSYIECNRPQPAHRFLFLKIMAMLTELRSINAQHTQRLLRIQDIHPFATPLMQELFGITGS
Sequence of X-box-binding protein 1 (Homo sapiens) (P17861 whole entry, looked up): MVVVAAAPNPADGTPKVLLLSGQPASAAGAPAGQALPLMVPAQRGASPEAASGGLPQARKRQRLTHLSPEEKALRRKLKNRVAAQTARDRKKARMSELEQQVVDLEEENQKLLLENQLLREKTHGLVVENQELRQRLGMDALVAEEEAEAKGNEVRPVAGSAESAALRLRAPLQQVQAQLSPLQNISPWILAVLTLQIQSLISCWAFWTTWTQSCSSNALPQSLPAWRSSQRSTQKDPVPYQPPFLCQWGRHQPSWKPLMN
Sequence of Hypoxia-inducible factor 1-alpha (Homo sapiens) (Q16665 whole entry, looked up): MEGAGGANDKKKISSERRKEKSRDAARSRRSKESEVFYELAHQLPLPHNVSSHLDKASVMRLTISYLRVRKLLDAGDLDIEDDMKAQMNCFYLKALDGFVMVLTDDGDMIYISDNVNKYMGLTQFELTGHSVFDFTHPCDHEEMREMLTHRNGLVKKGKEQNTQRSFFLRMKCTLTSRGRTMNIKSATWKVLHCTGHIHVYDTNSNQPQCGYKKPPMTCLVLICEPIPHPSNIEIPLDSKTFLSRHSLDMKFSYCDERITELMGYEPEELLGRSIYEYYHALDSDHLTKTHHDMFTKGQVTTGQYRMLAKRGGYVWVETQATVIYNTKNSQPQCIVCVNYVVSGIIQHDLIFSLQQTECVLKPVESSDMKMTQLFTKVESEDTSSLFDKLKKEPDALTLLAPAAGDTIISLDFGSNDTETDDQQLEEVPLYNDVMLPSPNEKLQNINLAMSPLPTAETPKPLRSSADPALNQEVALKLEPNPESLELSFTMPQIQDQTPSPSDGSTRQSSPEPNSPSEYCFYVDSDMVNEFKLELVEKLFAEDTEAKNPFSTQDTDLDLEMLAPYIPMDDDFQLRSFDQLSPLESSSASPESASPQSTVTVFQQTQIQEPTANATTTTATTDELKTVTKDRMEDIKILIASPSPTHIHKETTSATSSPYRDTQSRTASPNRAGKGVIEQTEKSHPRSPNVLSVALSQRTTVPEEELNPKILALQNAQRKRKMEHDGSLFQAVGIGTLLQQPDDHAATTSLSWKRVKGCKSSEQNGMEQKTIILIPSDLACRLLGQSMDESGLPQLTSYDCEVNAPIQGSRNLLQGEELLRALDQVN
Sequence of Transcription factor E2F1 (Homo sapiens) (Q01094 whole entry, looked up): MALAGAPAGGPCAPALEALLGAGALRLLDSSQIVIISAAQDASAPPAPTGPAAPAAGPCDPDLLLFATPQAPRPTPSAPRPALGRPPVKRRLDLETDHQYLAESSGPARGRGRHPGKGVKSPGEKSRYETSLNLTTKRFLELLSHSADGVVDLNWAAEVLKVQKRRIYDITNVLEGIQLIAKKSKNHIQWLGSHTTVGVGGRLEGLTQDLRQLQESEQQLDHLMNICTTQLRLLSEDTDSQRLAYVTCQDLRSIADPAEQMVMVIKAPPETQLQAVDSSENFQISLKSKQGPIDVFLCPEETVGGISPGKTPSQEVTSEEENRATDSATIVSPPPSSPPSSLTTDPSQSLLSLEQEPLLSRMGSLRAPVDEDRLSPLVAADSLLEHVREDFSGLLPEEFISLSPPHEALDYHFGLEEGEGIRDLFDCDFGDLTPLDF
Sequence of Myc proto-oncogene protein (Homo sapiens) (P01106 whole entry, looked up, the tested form may be a part): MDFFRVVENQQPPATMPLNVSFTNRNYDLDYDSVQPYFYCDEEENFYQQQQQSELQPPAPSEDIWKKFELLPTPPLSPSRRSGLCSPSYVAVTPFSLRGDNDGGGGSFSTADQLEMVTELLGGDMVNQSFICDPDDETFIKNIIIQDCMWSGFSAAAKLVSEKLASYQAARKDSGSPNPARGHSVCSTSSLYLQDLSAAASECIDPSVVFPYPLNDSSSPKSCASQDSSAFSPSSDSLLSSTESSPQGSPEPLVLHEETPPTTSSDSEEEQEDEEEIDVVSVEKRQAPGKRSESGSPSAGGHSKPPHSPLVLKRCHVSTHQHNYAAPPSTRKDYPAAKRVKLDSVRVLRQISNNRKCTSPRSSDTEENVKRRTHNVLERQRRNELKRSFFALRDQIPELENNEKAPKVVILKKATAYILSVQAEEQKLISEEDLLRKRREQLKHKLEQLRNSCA
Sequence of Transcriptional activator Myb (Homo sapiens) (P10242 whole entry, looked up): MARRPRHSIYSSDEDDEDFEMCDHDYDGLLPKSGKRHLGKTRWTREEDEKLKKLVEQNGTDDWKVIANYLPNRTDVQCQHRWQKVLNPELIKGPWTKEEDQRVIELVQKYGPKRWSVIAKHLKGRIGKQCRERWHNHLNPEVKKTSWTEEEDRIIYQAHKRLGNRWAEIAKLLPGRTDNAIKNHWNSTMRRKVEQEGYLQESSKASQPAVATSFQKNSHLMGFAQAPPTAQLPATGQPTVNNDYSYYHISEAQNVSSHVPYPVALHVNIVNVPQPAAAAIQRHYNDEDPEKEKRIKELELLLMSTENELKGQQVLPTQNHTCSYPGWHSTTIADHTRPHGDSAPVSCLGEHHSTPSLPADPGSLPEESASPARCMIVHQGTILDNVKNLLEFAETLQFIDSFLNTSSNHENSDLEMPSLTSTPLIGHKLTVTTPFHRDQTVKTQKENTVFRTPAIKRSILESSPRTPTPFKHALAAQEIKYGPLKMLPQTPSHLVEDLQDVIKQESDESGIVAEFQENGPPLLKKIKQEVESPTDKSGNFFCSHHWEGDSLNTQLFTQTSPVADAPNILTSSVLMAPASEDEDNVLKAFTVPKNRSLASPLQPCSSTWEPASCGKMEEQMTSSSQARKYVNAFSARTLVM

By AC50 is commonly meant the concentration at which the activity in the assay is half-maximal. Regarding `O=C(OCc1ccccc1)c1ccccc1`, the result in [1], in assay [2], in [3], in assay [4], in assay [5] and in [6] was inactive. Further, the result in assay [8], in [9], in assay [10], in [11], in assay [12] and in assay [13] was inactive. Also, the compound was called inactive in assay [14], in [15] and in assay [16]. Further, the AC50 in assay [7] was 175 µM (active).

Consider `C=CCOC(=O)C(=C)C`, for which the outcome in assay [1], in assay [2], in assay [17], in [3], in [4] and in assay [5] was inactive. Further, the call in assay [7], in assay [8], in assay [9], in assay [10], in [18] and in [11] was inactive. Also, the result in assay [12], in assay [13], in [19], in assay [16] and in assay [20] was inactive.

With `O=C1CCCCCCCCCCCCCC1`, the compound was called inactive in [1], in assay [17], in [4], in assay [5], in assay [7] and in [8]. For the same compound, the outcome in assay [9], in [10], in assay [11], in [12], in assay [13] and in assay [19] was inactive. Further, the compound was called inactive in assay [16] and in [20]. Moreover, in assay [15], the AC50 is 26.6 µM (active).

Take `COC(=O)/C=C\C(=O)OC`: the result in assay [1], in [17], in assay [5], in assay [6], in assay [7] and in assay [8] was inactive. The call in assay [9], in assay [18], in [11], in [12], in assay [13] and in assay [19] was inactive. For the same compound, the result in assay [15], in assay [16] and in assay [20] was inactive. Further, the half-maximal activity concentration (AC50) in assay [3] was 83.1 µM (active); in assay [4] it was 100 µM (active); in [10] it was 49.6 µM (active).

Consider `CCC(=O)OCc1ccc(OC)cc1`, for which the compound was classed as inactive in [1], in [2], in [3], in assay [4], in assay [5] and in assay [6]. For the same compound, the compound was called inactive in assay [7], in assay [8], in assay [9], in [10], in assay [18] and in assay [11]. The compound was classed as inactive in [12], in [13], in [14], in [19], in assay [16] and in assay [20]. Further, in [15], the AC50 is 31.6 µM (active).

As to `CC(C)CC(=O)CC(C)CC(C)C` (stereo unspecified), the compound was called inactive in [1], in assay [17], in assay [3], in assay [4], in [5] and in assay [7]. Also, the result in assay [8], in [9], in assay [18], in [11], in assay [12] and in [13] was inactive. In addition, the result in [14], in assay [19], in assay [15] and in assay [20] was inactive.

(Values after PubChem BioAssay (EPA / NIEHS).)
